# Assay outcomes (PubChem)
# Only some compounds are listed: those with a hit (about 7.9% of all), similar ones and a draw of the others.
# KB-3-1 tox: kills parental KB-3-1 adenocarcinoma cells. KB-3-1 viability, CellTiter-Glo ATP luminescence, 72 h. AID 1347075. Potency, µM (series often up to 46.1 µM), hits mostly cytotoxic. actives 1.4% (n = 400,000); also: % is scaled to controls: 0 for no effect and ±100 for the full control effect; nearly all actives have a fitted effect of over 60% in size
#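 Screening of KB-3-1 cells (DMEM, 10% FBS, phenol-red free) ran from lowest to highest compound concentration; after 72 h at 37 °C viability was read luminescently and curves fitted.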
# MCF10A rereplic: DNA re-replication induction in MCF 10a cells; actives 2.9% (n = 350,000); Potency, µM (titrated, usually from 46.1 µM), for inactives: top-dose activity, positive = re-replication, most hits filed as activators; AID 624296; MCF 10A DNA re-replication, Hoechst nuclear intensity, 48 h; also: % of control where 0% means no effect; nearly all actives have a fitted effect of over 50% in size
# SW480 rerep: induces DNA re-replication in SW480 colon adenocarcinoma cells | SW480 DNA re-replication, Hoechst DNA content imaging, 48 h | Potency, µM (highest dose often 46.1 µM), inactives show top-dose re-replication activation, actives largely listed as activators | actives 1.8% (n = 340,000); also: % of control where 0% means no effect; nearly all actives have a fitted effect of over 55% in size
#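 Quantitative HTS format with DMSO vehicle controls; 48 hr drug incubation at 37 C, then 40 min Hoechst staining and scanning imager measurement at 405 nm excitation.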
# KB-V1 MDR tox: kills drug-selected multidrug resistant KB-V1 cells | Potency, µM (doses to about 46.1 µM), hits mostly cytotoxic | actives 3.4% (n = 400,000) | KB-V1 MDR cells viability, CellTiter-Glo, 72 h; also: % is scaled to controls: 0 for no effect and ±100 for the full control effect; nearly all actives have a fitted effect of over 60% in size
#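 In this primary screen, KB-V1 cells overexpressing P-gp are incubated with library compounds (lowest to highest concentration) for 72 h at 37 degrees C before a luminescent ATP viability read.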
# HT1080NT lethal: kills 2HG-producing HT-1080-NT fibrosarcoma cells; HT-1080-NT fibrosarcoma viability, CellTiter-Glo ATP luminescence, 48 h; Potency, µM (series often up to 46.1 µM), for the others: at the highest dose activity, negative = less viability, hits mostly cytotoxic; actives 1.6% (n = 360,000);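 also: NT is the 2HG producing partner of a matched IDH1 knockdown line; 0% = DMSO-treated cells and -100% = media-only wells without cells; nearly all actives have a fitted effect of over 55% in size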
#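 750 cells/well, RPMI + 5% FBS; 2 h settle, compound pin-transfer, 48 h at 37 degrees C. CellTiter-Glo 10 min RT, luminescence. Normalized to DMSO and media-only wells.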
# HT1080 IDH1KD tx: kills HT-1080 cells with IDH1 knockdown; HT-1080 IDH1 knockdown viability, ATP luminescence, 48 h; Potency, µM (doses to about 46.1 µM), for inactives: at the highest dose activity, negative = toxicity, most hits filed as cytotoxic; actives 2% (n = 360,000); AID 686971;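 also: 0% = DMSO wells and -100% = cell-free medium wells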
#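 Knockdown cells (IDH1KD HT-1080) received compounds 2 h after plating at 750 cells/well and were kept 48 h at 37 °C in 5% FBS RPMI. A CellTiter-Glo luminescence read gave % activity for curve fitting.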
# An asterisk follows results filed as active; i = inactive; ? = inconclusive; / = not tested or not shown; ! = not active in a repeat; [ ] = dose if it differs, or a comment. Calls follow the shape of the dose curve; as a rule, active = well fitted curve in the direction sought with a large enough effect; inconclusive = small, poorly fitted or top-dose-only effect, or another doubt; inactive = no such curve, though single readings can be large; an effect the other way counts as inactive or inconclusive. Potency is read from the fitted curve at half-maximal effect.
SMILES,KB-3-1 tox,MCF10A rereplic,SW480 rerep,KB-V1 MDR tox,HT1080NT lethal,HT1080 IDH1KD tx
CC(=O)NC1=NN(C(C)=O)C(C)(c2ccccn2)S1 (configuration not stated),i,-1.2%,0.4%,i,10.8%,10.8%
O=C(CCCSc1nc2ccccc2[nH]1)N1CCN(c2ccccc2)CC1,i,10.0%,10.2%,i,2.8%,1.4%
COc1cc(NC(=O)SC2=NCCS2)cc(OC)c1,i,0.4%,-10.9%,i,10.0%,17.4%
O=Cc1cc2cc3c(cc2nc1Cl)OCCO3,i,-3.7%,-6.2%,i,7.2%,-2.4%
c1ccc(CN2CCN(c3nc(N4CCOCC4)c4ccccc4n3)CC2)cc1,i,16.4µM*,?,?,-3.0%,-14.4%
O=C1CCCCC1(c1ccccc1)c1ccccc1,i,2.4%,-2.6%,i,7.1%,14.2%
CCOC(=O)c1c(-c2ccccc2)oc2cc(CN(C)C)c(O)c(CN(C)C)c12,?,?,?,?,?,11.2µM*
COc1ccc(C2=Nn3c(nnc3-c3ccccc3OC)SC2)cc1OC,0.013µM*,0.366µM*,0.366µM*,1.16µM*!,0.461µM*,?
COc1ccc(-c2oc3ncn(CCN4CCOCC4)c(=N)c3c2-c2ccc(OC)cc2)cc1,?,13µM*,?,?,?,?
CCCNC(=O)c1c(O)c2cccc3c2n(c1=O)CCC3,i,-0.2%,-21.0%,i,-1.9%,4.1%
COc1cccc(Nc2nc3cc(Cl)c(Cl)cc3nc2-n2nc(C)cc2C)c1,i,/,/,i,/,/
COCCNC(=S)N/N=C/c1c2ccccc2cc2ccccc12,i,14.6µM*,18.4µM*,i,-17.4%,-16.0%
COc1ccc(NC(=O)C(C2CC2)n2c(=O)c(-c3cc4ccccc4[nH]3)nc3ccccc32)cc1 (configuration not stated),i,/,/,i,?,14.6µM*
CCNc1ccc(S(=O)(=O)C(F)(F)F)cc1NC(=O)C12CCC(CC1)C2,i,8.7%,8.8%,i,0.0%,?
NC(c1csc(NC(=O)c2cccc(OC(F)(F)F)c2)n1)c1ccccc1Cl (configuration not stated),?,/,/,i,23.1µM*,?
Cc1ccc(-n2nnc3c(=O)n(CC(=O)NCc4ccco4)cnc32)cc1,?,25.1%,4.0%,i,0.0%,-9.8%
CC(=O)N1Cc2cc(C(=O)NCC(F)(F)F)nc(-c3cccc(-c4cc5ccccc5o4)c3)c2[C@@H]1CCO,?,/,/,23.1µM*,6.1%,9.4%
C[C@H]1COC[C@@H](C/C=C/c2ccccc2)N1c1ccccc1,i,/,/,i,3.4%,10.3%
O=C(Cc1ccc(Cl)cc1)Nc1cccc(-c2nnc(-c3ccco3)o2)c1,?,14.4%,-4.3%,0.581µM*,?,?
COc1ccc(-c2nnc3n2N=C(C)CS3)cc1,i,1.3%,-5.7%,i,6.1%,2.6%
COc1cc2c3nnc(-c4ccc(F)cc4)c-3cn(Cc3cccc(F)c3)c2cc1OC,?,?,6.51µM*,i,?,-28.0%
CCCc1nc(Nc2nc3ccccc3o2)nc(C)c1C(=O)OCC,i,3.5%,0.9%,3.66µM*,?,4.0%
COc1cc(Cl)ccc1NC(=S)N(CCCN1CCOCC1)Cc1cn(C)c2ccccc12,?,?,?,i,?,?
Nc1cccnc1S(=O)(=O)c1ccccc1,i,5.1%,-0.9%,?,24.3%,7.9%
COc1cc(C)c(S(=O)(=O)N2CCOCC2)cc1C,i,3.26µM*,8.2µM*,i,-2.0%,8.8%
SMILES,KB-3-1 tox,MCF10A rereplic,SW480 rerep,KB-V1 MDR tox,HT1080NT lethal,HT1080 IDH1KD tx
CC(C)(C)CC(C)(C)NCC(O)COc1ccc2c(c1)CCC2 (configuration not stated),20.6µM*,?,?,?,20.6µM*,?
CCCSc1nnc(Sc2nnnn2-c2ccccc2)s1,5.17µM*,?,6.51µM*,13µM*,16.4µM*,23.1µM*
O=C(NCc1ccco1)c1ccc2c(c1)N(Cc1ccc(Cl)cc1)C(=O)c1ccccc1S2(=O)=O,i,/,/,i,/,/
CCN(CC)CCCCN1c2ccccc2Sc2ccccc21,?,25.9µM*,18.4µM*,?,18.4µM*,23.1µM*
Cc1ccc(-n2cccc2/C=C2/C(=N)N3C(=NC2=O)SN=C3S(C)(=O)=O)cc1,i,16.4µM*,-2.8%,i,-5.5%,8.1%
Cc1ccc(-c2cn3nc(N4CCCC(C(=O)NCc5ccccc5F)C4)sc3n2)cc1 (configuration not stated),i,/,/,i,/,/
Cn1c(SCC(=O)Nc2nc3c(s2)CCCC3)nnc1-c1ccccc1,i,-5.0%,-3.1%,?,2.1%[9.24 µM],-9.3%
CN(C)S(=O)(=O)c1cccc2c1C(=O)c1ccccc1C2=O,i,-24.0%,20.6µM*,i,-1.1%,-8.7%
COc1ccc2oc(=O)c(-c3csc(Nc4ccc(O)cc4)n3)cc2c1,?,4.11µM*,?,?,?,?
N#Cc1cc2nc(O)c(O)nc2cc1[N+](=O)[O-],i,-3.7%,8.3%,i,-1.0%,-1.3%
CCn1c2ccccc2c2nc3ccccc3nc21,i,13µM*,13.5%,i,-16.8%,-16.5%
CCc1ccc(S(=O)(=O)c2nnn3c2nc(NCCNC(C)=O)c2cc(Cl)ccc23)cc1,i,/,/,i,/,/
COc1cccc(-c2csc(N3CCN(C(=S)Nc4ccc(Cl)cc4)CC3)n2)c1,i,17.6%,-0.6%,23.1µM*,-21.2%,0.0%
COc1ccc(NC(=O)CSCC(=O)N(C)Cc2ccc(Cl)c(Cl)c2)cc1,i,25.1%,0.6%,i,-9.4%,-16.4%
CCN(CC)CCCNc1nc2ccccc2c2[nH]c3ccc(OC)cc3c12,?,13.4%,?,16.4µM*,?,20.6µM*
O=C(/C=C\c1ccco1)Nc1nc(-c2ccccc2)cs1,i,?,-14.0%,?,10.3%,11.9%
